Molecules are shown by their SMILES. Records with an inconclusive call do not appear. Calls of active or inactive are those of the source. Unless noted, calls come from the whole dose curve; as a rule, active = well fitted curve in the direction sought with a large enough effect in the repeat runs; inconclusive = weak or mixed curves; inactive = no such curve, though single readings can be large; an effect the other way counts as inactive or inconclusive.

Experiment [1] is described as follows: qHTS assay for small molecules that induce genotoxicity in human embryonic kidney cells expressing luciferase-tagged ATAD5 (AID 651632). Note: nearly all actives have a fitted effect of over 15% in size. Summed up: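 DMSO vehicle served as the control. HEK293T reporter cells, 16 hr at 37C, then 30 min Amplite at room temperature; ATAD5 induction is measured as luciferase activity.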
The nature of experiment [2]: qHTS assay for small molecules that induce genotoxicity in human embryonic kidney cells expressing luciferase-tagged ATAD5 - cell viability (AID 651634; calls by dose curve; note: nearly all actives have a fitted effect of over 25% in size; note: potency is the fitted concentration of half-maximal effect). Summed up: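 Here HEK293T cells with the ATAD5 luciferase reporter are incubated with test compounds for 15.5 hr, and cytotoxicity is then gauged by measuring protease activity in live cells using fluorescence.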
Experiment [3] can be described thus: qHTS assay for small molecule disruptors of the mitochondrial membrane potential - cell viability (AID 720634; calls by dose curve; note: nearly all actives have a fitted effect of over 20% in size; note: potency is the fitted concentration of half-maximal effect). Summed up:
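Viability of HepG2 cells is scored from ATP content by luminescence; cells are exposed to compound for 1 hr at 37 C and 5% CO2, then dosed with m-MPI dye before the CellTiter-Glo reagent.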
(In general: Quantitative high-throughput screening tests each substance at several concentrations.)

The nature of experiment [4]: qHTS assay to test for compound auto fluorescence at 590 nm (red) in HepG2 cells (AID 720674). Put shortly:
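Red autofluorescence (Ex/Em 540/590 nm, Rose Bengal sodium equivalents) was measured in HepG2 cells, 2,000 per well in MEM plus 10% FBS, plated overnight at 37 C. Readings were taken 1 hr after adding 23 nL compound or DMSO, at 37 C and 5% CO2.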

The nature of experiment [5]: qHTS assay to test for compound auto fluorescence at 535 nm (green) in HepG2 cells (AID 720675).
Experiment [6] is described as follows: qHTS assay to test for compound auto fluorescence at 460 nm (blue) in HEK293 cell free culture (AID 720681). Summed up:
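Blue fluorescence (Ex 405/Em 460 nm, triamterene-equivalent) was read immediately after pin transfer of compound or DMSO into medium (DMEM, 10% FBS) without cells.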

Experiment [7] can be described thus: qHTS assay to test for compound auto fluorescence at 535 nm (green) in HEK293 cell free culture (AID 720682). Put shortly: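 Measurement is a direct plate read of green fluorescence (485 nm in, 535 nm out) after compound addition to serum-supplemented DMEM lacking cells, with fluorescein used to express intensities.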
Experiment [8] can be described thus: qHTS assay to test for compound auto fluorescence at 590 nm (red) in HEK293 cell free culture (AID 720683). Put shortly: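 Red-channel autofluorescence of compounds in culture medium (DMEM, 10% FBS), no cells, measured at 540/590 nm. Rose Bengal sodium is the reference fluorophore for equivalence.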
Experiment [9] can be described thus: qHTS assay to test for compound auto fluorescence at 460 nm (blue) in HepG2 cell free culture (AID 720685). Summed up:
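Cell-free plates of MEM plus 10% FBS received 23 nL compound or DMSO vehicle; blue-channel (405/460 nm) intensity scored against triamterene as reference fluorophore.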

The nature of experiment [10]: qHTS assay to test for compound auto fluorescence at 535 nm (green) in HepG2 cell free culture (AID 720686).
Experiment [11] is described as follows: qHTS assay to test for compound auto fluorescence at 460 nm (blue) in HepG2 cells (AID 720687). Put shortly: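 Blue-channel autofluorescence (Ex/Em 405/460 nm, triamterene-equivalent) was measured after 1 hr compound exposure at 37 C, 5% CO2. Cells were HepG2, plated overnight at 37 C in MEM plus 10% FBS.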
A short description of experiment [12]: qHTS assay to identify small molecule antagonists of the glucocorticoid receptor (GR) signaling pathway - cell viability counter screen (AID 720693). Note: nearly all actives have a fitted effect of over 55% in size. Note: potency is the fitted concentration of half-maximal effect.
The nature of experiment [13]: qHTS assay to identify small molecule antagonists of the estrogen receptor alpha (ER-alpha) signaling pathway - cell viability counter screen (AID 743074; calls by dose curve;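 note: HEK293 cells carrying ER-alpha-UAS-bla reporter stimulated with 17beta-estradiol; nearly all actives have a fitted effect of over 45% in size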; note: potency is the fitted concentration of half-maximal effect).
Experiment [14] in a line: qHTS assay to identify small molecule antagonists of the estrogen receptor alpha (ER-alpha) signaling pathway using the BG1 cell line - cell viability counter screen (AID 743081).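 Note: compound given together with 17beta-estradiol as the ER stimulus; nearly all actives have a fitted effect of over 45% in size.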 Note: potency is the fitted concentration of half-maximal effect.
The target in another experiment is Aromatase (Homo sapiens) (UniProt P11511). The experiment in a line: qHTS assay to identify aromatase inhibitors (AID 743083). Note: nearly all actives have a fitted effect of over 55% in size. Note: potency is the fitted concentration of half-maximal effect.
Chain of Aromatase (Homo sapiens) (P11511 whole entry, looked up): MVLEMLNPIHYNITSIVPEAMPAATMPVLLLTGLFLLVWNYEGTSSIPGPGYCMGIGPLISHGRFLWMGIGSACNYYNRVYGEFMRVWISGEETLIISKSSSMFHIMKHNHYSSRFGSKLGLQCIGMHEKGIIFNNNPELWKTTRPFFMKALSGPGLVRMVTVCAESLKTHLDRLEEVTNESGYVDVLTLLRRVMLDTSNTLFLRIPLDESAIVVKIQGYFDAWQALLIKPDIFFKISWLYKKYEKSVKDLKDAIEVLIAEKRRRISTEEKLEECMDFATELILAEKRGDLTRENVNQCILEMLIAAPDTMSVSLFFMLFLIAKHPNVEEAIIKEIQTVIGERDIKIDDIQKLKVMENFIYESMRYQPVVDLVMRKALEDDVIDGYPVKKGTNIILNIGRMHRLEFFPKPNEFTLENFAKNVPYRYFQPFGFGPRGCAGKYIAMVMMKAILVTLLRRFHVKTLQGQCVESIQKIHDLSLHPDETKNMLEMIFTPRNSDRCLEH
Experiment [15] can be described thus: qHTS assay to identify aromatase inhibitors - cell viability counter screen (AID 743084).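 Note: cells stimulated with testosterone during compound exposure; nearly all actives have a fitted effect of over 55% in size.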 Note: potency is the fitted concentration of half-maximal effect.
Experiment [16] concerns the target Aryl hydrocarbon receptor (Homo sapiens) (UniProt P35869). Kind of experiment: qHTS assay to identify small molecule that activate the aryl hydrocarbon receptor (AhR) signaling pathway (AID 743085). Note: nearly all actives have a fitted effect of over 15% in size. Note: potency is the fitted concentration of half-maximal effect. Summed up:
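24 h compound exposure, 37C, HepG2-derived HG2L7.5c1 cells with DRE-responsive luciferase. Readouts: fluorescence viability, then luminescence at room temperature after 30 min.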

A short description of experiment [17]: qHTS assay to identify small molecule phospholipidosis (PLD) inducers (AID 1259344; active = well fitted curve in the direction sought with a large enough effect; an effect the other way counts as inactive or inconclusive). Summed up:
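Accumulated phospholipid, stained red by LipidTOX during 24 h compound treatment of HepG2 cells at 37 C, is quantified from images as pit number and intensity, normalised per cell using Hoechst-stained nuclei.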

Experiment [18] is described as follows: qHTS assay to identify small molecule antagonists of the thyroid receptor (TR) signaling pathway (AID 743065). Note: nearly all actives have a fitted effect of over 55% in size. Note: potency is the fitted concentration of half-maximal effect. Summed up:
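Antagonism measured as loss of luciferase signal in GH3 cells stably carrying a TRE-luciferase reporter, co-treated with compound and T3 (1 nM final) for 23.5 h at 37 C. Viability was read in the same well by CellTiter-Fluor.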

The test system of experiment [19] is thyroid hormone receptor (rat, GH3 cells). Kind of experiment: qHTS assay to identify small molecule agonists of the thyroid receptor (TR) signaling pathway (AID 743066; calls by dose curve).

Chain of Aryl hydrocarbon receptor (Homo sapiens) (P35869 whole entry, looked up): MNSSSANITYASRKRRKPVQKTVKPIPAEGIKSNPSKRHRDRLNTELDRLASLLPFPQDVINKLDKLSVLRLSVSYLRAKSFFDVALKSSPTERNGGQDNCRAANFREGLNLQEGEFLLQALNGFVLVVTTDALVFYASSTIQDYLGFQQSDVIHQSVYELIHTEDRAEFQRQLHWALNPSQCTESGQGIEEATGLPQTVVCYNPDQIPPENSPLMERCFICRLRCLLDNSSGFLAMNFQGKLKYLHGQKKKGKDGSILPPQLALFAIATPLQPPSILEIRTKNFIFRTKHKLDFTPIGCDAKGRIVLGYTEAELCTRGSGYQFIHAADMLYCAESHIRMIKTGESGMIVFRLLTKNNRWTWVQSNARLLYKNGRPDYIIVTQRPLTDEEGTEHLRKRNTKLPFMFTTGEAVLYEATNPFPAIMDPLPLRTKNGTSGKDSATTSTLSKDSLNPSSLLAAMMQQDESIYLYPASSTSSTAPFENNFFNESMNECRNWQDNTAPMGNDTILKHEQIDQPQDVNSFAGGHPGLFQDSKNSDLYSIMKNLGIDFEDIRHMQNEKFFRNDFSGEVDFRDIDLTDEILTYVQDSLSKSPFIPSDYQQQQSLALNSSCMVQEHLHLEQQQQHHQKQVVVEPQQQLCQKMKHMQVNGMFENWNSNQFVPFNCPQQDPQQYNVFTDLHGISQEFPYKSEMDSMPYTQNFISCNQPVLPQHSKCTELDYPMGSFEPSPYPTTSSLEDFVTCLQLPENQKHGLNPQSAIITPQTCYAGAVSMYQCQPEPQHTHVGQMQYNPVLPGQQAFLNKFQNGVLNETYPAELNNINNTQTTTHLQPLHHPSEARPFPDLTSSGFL

As for `C[N+]1([O-])[C@@H]2CC[C@H]1CC(OC(=O)C(CO)c1ccccc1)C2` (stereo not given in full), the Potency result in experiment [1], in [2], in [3], in experiment [5], in experiment [6] and in [7] was “inactive” in each case. Besides, the Potency result in experiment [9], in experiment [10], in experiment [11], in experiment [12], in [13] and in experiment [14] was “inactive” each time. The Potency entry (with Aromatase (Homo sapiens); in experiment [15]; in experiment [16]; in [17]) was “inactive” throughout. In addition, the compound was called inactive in experiment [4] and in experiment [8].
On to `C=CCN1CC[C@]23c4c5ccc(O)c4O[C@H]2[C@@H](O)C=C[C@H]3[C@H]1C5`, for which the Potency entry in [1], in experiment [2], in [3], in [5], in experiment [6] and in experiment [7] was “inactive” each time. The Potency entry in [9], in [10], in experiment [11], in experiment [12], in experiment [18] and in [19] was “inactive” in each case. For the same compound, the Potency entry (in [13]; in [14]; with Aromatase (Homo sapiens); in [15]; in experiment [16]; in experiment [17]) was “inactive” each time. For the same compound, the call in [4] and in experiment [8] was inactive.
Consider `OC[C@@H](O)[C@H]1O[C@@H]2O[C@@H](C(Cl)(Cl)Cl)O[C@@H]2[C@H]1O`, for which the Potency result in experiment [1], in experiment [2], in experiment [3], in experiment [5], in experiment [6] and in experiment [7] was “inactive” in each case. The Potency entry in experiment [9], in [10], in [11], in [12], in [18] and in experiment [19] was “inactive” each time. Moreover, the Potency entry (in experiment [13]; in [14]; in the experiment with Aromatase (Homo sapiens); in experiment [15]; in experiment [16]; in experiment [17]) was “inactive” in each case. Further, the compound was called inactive in experiment [4] and in experiment [8].
With `N#CC1(N2CCCCC2)CCCCC1`, the Potency result in experiment [1], in experiment [2], in experiment [3], in [5], in experiment [6] and in [7] was “inactive” throughout. Further, the Potency result in experiment [9], in experiment [10], in experiment [11], in [12], in experiment [18] and in experiment [19] was “inactive” throughout. For the same compound, the Potency result (in experiment [13]; in [14]; in the experiment with Aromatase (Homo sapiens); in [15]; in experiment [16]; in [17]) was “inactive” throughout. The compound was called inactive in [4] and in experiment [8].
For the compound `CNC(=O)Oc1ccccc1C(=O)Nc1ccccc1`, the Potency result in experiment [1], in [2], in [5], in experiment [6], in experiment [7] and in [9] was “inactive” in each case. Further, the Potency entry (in [11]; in experiment [12]; in experiment [19]; in experiment [13]; in [14]; with Aromatase (Homo sapiens)) was “inactive” throughout. Further, the Potency entry in [15] and in [17] was “inactive” throughout. The compound was classed as inactive in experiment [4] and in [8]. Further, the Potency in experiment [16] is 23.7 µM (active).
For the compound `[H+].[H+].[Hg+2].[O-]B([O-])[O-].[c-]1ccccc1`, the Potency in experiment [2] is 9.44 µM (active); in experiment [3], 13.3 µM (active); in experiment [12], 2.68 µM (active); in experiment [18], 0.596 µM (active); in [13], 6.01 µM (active); in experiment [14], 5.31 µM (active). Further, the Potency is 7.5 µM (active) with Aromatase (Homo sapiens) and 10.6 µM (active) in experiment [15]. In addition, the result in [4] and in experiment [8] was inactive. In addition, the Potency entry in [5], in [6], in experiment [7], in experiment [9], in [11] and in experiment [17] was “inactive” in each case.
Regarding `CCCC(C)(COC(N)=O)COC(=O)NC1CC1` (stereo not given), the Potency entry in experiment [1], in experiment [2], in experiment [3], in [6], in experiment [7] and in [9] was “inactive” each time. In addition, the Potency result in experiment [10], in experiment [11], in experiment [12], in experiment [18], in experiment [19] and in experiment [13] was “inactive” each time. The Potency entry (in experiment [14]; with Aromatase (Homo sapiens); in experiment [15]; in experiment [16]; in experiment [17]) was “inactive” in each case. For the same compound, the call in experiment [4] and in experiment [8] was inactive.

These data come from PubChem BioAssay (Tox21).
